Only some compounds are listed: those with a hit (about 9% of all), similar ones and a draw of the others.
HPGD block – inhibitors of human 15-hydroxyprostaglandin dehydrogenase (HPGD); P15428; purified HPGD, NADH fluorescence kinetic, PGE2 substrate; Potency, µM, actives largely listed as inhibitors; hit rate 4.3% among 150,000; active = well fitted inhibition curve with a large enough effect, not every such curve was filed as active; inconclusive = small, poorly fitted or top-dose-only effect, or another doubt; inactive = no such curve, though single readings can be large or run the other way
Target sequence (P15428 whole entry, looked up): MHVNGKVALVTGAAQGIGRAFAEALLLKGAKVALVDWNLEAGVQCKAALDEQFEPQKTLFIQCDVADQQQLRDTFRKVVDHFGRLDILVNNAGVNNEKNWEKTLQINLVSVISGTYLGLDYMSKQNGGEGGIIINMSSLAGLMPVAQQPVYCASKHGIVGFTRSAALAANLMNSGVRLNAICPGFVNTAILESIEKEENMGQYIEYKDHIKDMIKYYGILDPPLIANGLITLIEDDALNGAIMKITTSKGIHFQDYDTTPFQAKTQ
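20 nM HPGD preincubated 15 min at room temperature with compound in 50 mM Tris-HCl pH 8, 0.01% Tween 20. Started with 1 mM NAD+ and 30 uM prostaglandin E2; NADH fluorescence (360/450 nm) read 5 times over 30-s intervals, last minus first.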
Luc counter – counter-screen: inhibitors of Kinase-Glo firefly luciferase | Kinase-Glo luciferase, ATP luminescence, 8 min | Potency, µM (top dose mostly 38.3 µM), most hits filed as inhibitors | hit rate 0.28% among 200,000 | AID 1379; also: nearly all actives have a fitted effect of over 60% in size
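Compound is pinned into ATP-containing buffer (10 uM ATP, imidazole pH 7.2, 7 mM MgCl2). Kinase-Glo luciferase reagent is then added. Light output is recorded following an 8-min room-temperature incubation.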
IMPase Li inh – IMPase inhibition in cells with lithium potentiation; AID 1457; Potency, µM (doses to about 59.4 µM), actives largely listed as inhibitors; hit rate 0.35% among 210,000; CHO-M1 cells, IP1 TR-FRET (IP-One), carbachol + lithium;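 also: IP1 builds up when IMPase is blocked and the TR-FRET signal falls; nearly all actives have a fitted effect of over 50% in size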
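CHO cells stably expressing M1 receptor (2000/well, cultured 16–30 h) treated 30 min at 37C with compound plus low lithium. Cytosolic IP1 by TR-FRET (665/620 ratio and 620 channel) after 10 min lysis; AC50 by Hill fit.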
Lamin A splicing – modulators of lamin A splicing; HeLa LMNA splicing GFP/RFP minigene ratio, 48 h; Potency, µM (highest dose often 46.1 µM), actives largely listed as inhibitors; hit rate 0.01% among 200,000; AID 1487; active = well fitted inhibition curve with a large enough effect in the signal ratio, with a control signal flat, not every such curve was filed as active; inconclusive = small, poorly fitted or top-dose-only effect, or effect the other way, or a change in a side signal; the % refers to the signal ratio
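S3 HeLa cells stably expressing lamin A-EGFP splicing minigene plus DsRed2, 600 cells/well, 48 h compound exposure at 37C. Laser-scanning cytometry; analysed as GFP (500-530 nm)/RFP (575-640 nm) total intensity ratio; 0.5% DMSO vehicle.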
ALDH1A1 block – blocks purified human ALDH1A1 activity; Purified ALDH1A1, NADH fluorescence, propionaldehyde substrate; P00352; hit rate 7.3% among 220,000; Potency, µM (top dose mostly 75.3 µM), hits mostly inhibitors; AID 1030; active = well fitted inhibition curve with a large enough effect, not every such curve was filed as active; inconclusive = small, poorly fitted or top-dose-only effect, or another doubt; inactive = no such curve, though single readings can be large or run the other way
Numbers stand for hits; [ ] = remark or other dose. Unless noted, calls follow the shape of the dose curve; as a rule, active = well fitted curve in the direction sought with a large enough effect; inconclusive = small, poorly fitted or top-dose-only effect, or another doubt; inactive = no such curve, though single readings can be large; an effect the other way counts as inactive or inconclusive.

For Cc1cc2cc3c(cc2nc1SCc1ccccn1)OCCO3 the results were HPGD block inactive, Luc counter inactive, IMPase Li inh inconclusive, Lamin A splicing inactive and ALDH1A1 block inactive.
NC(=S)NNc1c(F)c(F)c(F)c(F)c1F was read as Luc counter inactive, IMPase Li inh inactive, Lamin A splicing inactive and ALDH1A1 block 8.91µM.
`CCc1nc2sc3ccccc3c(=O)c2c(=O)n1CCOC` gave HPGD block inactive, Luc counter inactive, IMPase Li inh inactive, Lamin A splicing inactive and ALDH1A1 block inconclusive.
O=C(Nc1ccc(NC(=O)c2ccco2)cc1)c1cnccn1 was read as HPGD block inactive, Luc counter inactive, IMPase Li inh inactive, Lamin A splicing inactive and ALDH1A1 block 25µM.
Screening CCc1c(C(=O)Nc2ccccc2)c(C)[nH]c(=S)c1C#N returned HPGD block 20µM, Luc counter inactive, IMPase Li inh inconclusive, Lamin A splicing inactive and ALDH1A1 block 3.5µM.
Screening N[C@H](Cc1cnc[nH]1)C(=O)O returned HPGD block inactive, Luc counter inactive, IMPase Li inh inactive and ALDH1A1 block inactive.
CCOc1ccc(N2CCCn3c2nc2c3c(=O)n(CCc3ccccc3)c(=O)n2C)cc1 was read as HPGD block inconclusive, Luc counter inactive, IMPase Li inh inactive, Lamin A splicing inactive and ALDH1A1 block 11.2µM.
For CC(C)C(=O)N1CCc2cc(-c3csc(N)n3)ccc21 the results were HPGD block 20µM, Luc counter inactive, IMPase Li inh inactive, Lamin A splicing inactive and ALDH1A1 block 14.1µM.
`CC(=O)Nc1cccc(C(=O)OCC(=O)NCc2ccc(F)cc2)c1` gave Luc counter inactive, IMPase Li inh inactive, Lamin A splicing inactive and ALDH1A1 block inactive.
For CCN1CCN(c2ncnc3c2oc2nc(C(C)C)c4c(c23)CCC4)CC1 the results were HPGD block inactive, Luc counter inactive, IMPase Li inh inactive, Lamin A splicing inactive and ALDH1A1 block inactive.
`Cc1cc(C)cc(N2CCn3c2nc2c3c(=O)n(CCc3ccccc3)c(=O)n2C)c1` gave Lamin A splicing 1.78µM.
Screening Cc1cccc(N2CCN(C(=S)c3ccccc3)CC2)c1 returned Luc counter inactive, IMPase Li inh inactive, Lamin A splicing inactive and ALDH1A1 block inconclusive.
`O=C1CCC(=O)N1c1ccc(CSc2nc3ccccc3[nH]2)cc1` gave HPGD block inactive, Luc counter inactive, IMPase Li inh inactive, Lamin A splicing inconclusive and ALDH1A1 block 14µM.
`Cc1ccccc1NC(=O)COC(=O)CCSc1ccccc1` gave Luc counter inactive, IMPase Li inh inactive and ALDH1A1 block inconclusive.
CCCCC(c1nnnn1Cc1ccco1)N1CCN(C(=O)c2ccco2)CC1 (stereo not drawn) was read as HPGD block inactive, Luc counter inactive, IMPase Li inh inactive, Lamin A splicing inactive and ALDH1A1 block 14.1µM.
CN(C)CCCN1CCC2(CCC(C(C)(C)C)CC2)CC1 was read as HPGD block inactive, Luc counter inactive[7.66 µM], IMPase Li inh inactive and ALDH1A1 block inactive[13.5 µM].
CCOc1ccc(C(C)=O)cc1COc1ccc(-n2cnnn2)cc1 was read as HPGD block inactive, Luc counter inactive, IMPase Li inh inactive, Lamin A splicing inactive and ALDH1A1 block inactive.
Screening CC1CCN(C(c2ccc(N(C)C)cc2)c2nnnn2Cc2ccccc2)CC1 (stereo not drawn) returned HPGD block inactive, Luc counter inactive, IMPase Li inh inactive, Lamin A splicing inactive and ALDH1A1 block 8.91µM.
`CC1CCN(C(=O)c2ccc(NS(C)(=O)=O)cc2)CC1` gave HPGD block 10µM, Luc counter inactive, IMPase Li inh inactive, Lamin A splicing inactive and ALDH1A1 block inconclusive.
CC(C)(CN)CN was read as HPGD block inactive, Luc counter inactive[7.66 µM], IMPase Li inh inactive and ALDH1A1 block inactive[13.5 µM].
CN(CC1COc2ccccc2O1)C(=O)c1ccc(N(C)C)cc1 (stereo not drawn) was read as Luc counter inactive, IMPase Li inh inactive, Lamin A splicing inactive and ALDH1A1 block 5.6µM.
For Cn1cc(C=O)c2ccccc21 the results were Luc counter inactive, IMPase Li inh inactive and ALDH1A1 block 2.8µM.
c1ccc(CCc2nc3ccccc3[nH]2)cc1 was read as Luc counter inactive, IMPase Li inh inactive, Lamin A splicing inconclusive and ALDH1A1 block inactive.
COc1cc(CN2CCNC(=O)C2CC(=O)NCc2csc(C(C)C)n2)cc(OC)c1 (stereo not drawn) was read as Luc counter inactive, IMPase Li inh inactive, Lamin A splicing inactive and ALDH1A1 block inconclusive.
Screening O=C(NNC(=S)Nc1ccc(F)c(Cl)c1)c1ccccc1Br returned Luc counter inactive, IMPase Li inh inactive, Lamin A splicing inconclusive and ALDH1A1 block 13µM.
For CCOc1ccc(-c2nn(-c3ccccc3)cc2/C=C2\SC(N)=NC2=O)cc1C the results were HPGD block 15.8µM, Luc counter inactive, IMPase Li inh inactive, Lamin A splicing inactive and ALDH1A1 block inactive.
Screening Cc1ccc(C(=O)Nc2cccnc2N2CCN(C)CC2)cc1 returned Luc counter inactive, IMPase Li inh inactive and ALDH1A1 block inactive.
Screening CCn1c(SCC(=O)N=Nc2c(O)[nH]c3ccccc23)nnc1-c1ccc(C(C)(C)C)cc1 returned HPGD block inactive, Luc counter inactive, IMPase Li inh inactive, Lamin A splicing inactive and ALDH1A1 block inactive.
`N#CC1=C2SCN(c3ccc(F)cc3)CN2C(=O)CC1c1cccc(F)c1` (stereo not drawn) gave HPGD block 5.6µM, Luc counter inactive, IMPase Li inh inconclusive, Lamin A splicing inactive and ALDH1A1 block 1.9µM.
O=[N+]([O-])c1ccc(Sc2ccc(Cl)c(Cl)c2)nc1 was read as HPGD block inactive, Luc counter inactive, IMPase Li inh inactive, Lamin A splicing inconclusive and ALDH1A1 block inactive.
`Cc1cccc(C(=O)O/N=C(\c2ccccc2)c2cccnc2)c1` gave HPGD block inactive, Luc counter inactive, IMPase Li inh inactive, Lamin A splicing inactive and ALDH1A1 block 16µM.
`CC(=O)NCc1cc(-c2nn(C)c(=O)c3ccccc23)ccc1C` gave HPGD block inactive, Luc counter inactive, IMPase Li inh inactive, Lamin A splicing inactive and ALDH1A1 block inactive.
CSc1cccc(NS(=O)(=O)c2ccccc2)c1 was read as HPGD block 25µM, Luc counter inactive, IMPase Li inh inactive, Lamin A splicing inactive and ALDH1A1 block inactive.
Cc1ccc(S(=O)(=O)NCC(c2ccc(N(C)C)cc2)N2CCc3ccccc32)cc1 (stereo not drawn) was read as Lamin A splicing inactive.
Screening CC(C)CC(N=Cc1c(O)c2ccccc2oc1=O)C(=O)O (stereo not drawn) returned Luc counter inactive, IMPase Li inh inactive and ALDH1A1 block 14.1µM.
`Cn1cccc1C(=O)OCC(=O)c1cc2ccccc2o1` gave HPGD block 28µM, Luc counter inactive, IMPase Li inh inactive, Lamin A splicing inactive and ALDH1A1 block inconclusive.
